TMEM16A inh: blocks the mouse calcium-activated chloride channel TMEM16A | Q8BHY3 | HEK293 TMEM16A/YFP iodide influx fluorescence, ionomycin | normalized B-score (activity score, 25-100; higher = stronger inhibition) at 10 µM | 310,000 tested, 1.2% active | AID 588511;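 active means ratio plate-corrected score three or more library SD toward inhibition, starting fluorescence score within five deviations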;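 further: score derived from kinetic fluorescence span divided by baseline fluorescence per well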
ANO1 activ: activators or potentiators of mouse TMEM16A chloride channel. 340,000 tested, 0.3% active. HEK293 TMEM16A/YFP-H148Q/I152L, iodide quench fluorescence; active compounds read low. B-score at 10 µM;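 active means fluorescence-ratio B-score plate-corrected deviation score at least 3 library SD below zero, with starting fluorescence score within 5 deviations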;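 further: channel opened by trigger with iodide after compound preincubation; score built on the fluorescence ratio of max minus min over baseline; more negative score means more quench and so TMEM16A activation or potentiation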
HDAC3 inhib: human HDAC3 inhibition; O15379; recombinant HDAC3, fluorogenic peptide/trypsin coupled, fluorescence; inhibition, % at 8.3 µM; 320,000 tested, 0.15% active; AID 2718; in the data active means inhibition above about 26%, passing the limit was not always enough
Target sequence (O15379 whole entry, looked up): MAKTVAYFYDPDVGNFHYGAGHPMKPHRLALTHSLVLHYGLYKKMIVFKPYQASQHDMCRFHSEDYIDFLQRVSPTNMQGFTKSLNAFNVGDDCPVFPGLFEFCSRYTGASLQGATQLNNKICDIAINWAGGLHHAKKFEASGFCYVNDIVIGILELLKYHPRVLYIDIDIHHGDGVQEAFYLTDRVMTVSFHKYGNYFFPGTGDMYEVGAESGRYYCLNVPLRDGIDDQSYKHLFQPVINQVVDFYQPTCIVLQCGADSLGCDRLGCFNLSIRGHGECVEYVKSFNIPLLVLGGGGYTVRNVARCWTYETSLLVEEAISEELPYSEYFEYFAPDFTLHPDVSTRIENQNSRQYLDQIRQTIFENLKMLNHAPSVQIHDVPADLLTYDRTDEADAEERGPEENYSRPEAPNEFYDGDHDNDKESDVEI
PHOSPHO1 inh: inhibitors of human PHOSPHO1 phosphatase; Q8TCT1; recombinant PHOSPHO1, absorbance phosphatase assay; inhibition, % at 13.3 µM; 290,000 tested, 1.1% active; in the data active means inhibition above about 60%
CHT inh: inhibitors of human choline transporter CHT; Q9GZV3; CHT-expressing cells, membrane potential dye, choline response; active compounds read low; AID 488975; B-score at 10 µM; 310,000 tested, 0.86% active;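 active means B-score over 3 SD under the library average, and starting fluorescence ratio not unusually high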;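 further: choline stimulus applied at its EC90 after an EC20 pre-addition; B-score computed on integrated fluorescence ratio after choline addition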
CHT allo act: allosterically activates the human high affinity choline transporter. 310,000 tested, 0.49% active. B-score at 10 µM. CHT-expressing cells, membrane potential dye, choline EC20; active compounds read high; LV-AA mutant CHT in HEK293 cells. AID 488977;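 active means initial fluorescence not abnormally high and integrated response B-score, plate-corrected, over 3 SD above library mean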
CHT activ conf: confirmation of human choline transporter (CHT) activators; shares compounds with CHT allo act; 2,500 tested, 91% active; CHT-expressing cells, membrane potential dye fluorescence (FDSS); % of choline EC20–EC90 response window; HEK293 expressing CHT LV-AA mutant; choline added at its EC20; activation, % at 10 µM; AID 504833;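 active means primary screen active, with duplicate mean activation above negative control mean plus 3 SD, cut at about 11% in these data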
HEK293 MP dye: counter-screen for CHT activators: effect in parental HEK293 cells. shares compounds with CHT allo act. membrane potential dye fluorescence (FDSS); measured after EC20 choline addition. ratio readout change at 10 µM, hits read low. 2,500 tested, 62% active. AID 623908;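 active means duplicate-averaged ratio beyond 3 SD from buffer wells, up or down, though filed actives are nearly all decreases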
* hit, by the source's call. Sampled rows, rich in hits. Any-hit rate of the full collection: about 3.2%.

How did FC(F)Sc1ccc(-n2cc(-c3ccccc3)[n+]3c2CCC3)cc1 do in these assays?
TMEM16A inh: inactive; ANO1 activ: inactive; HDAC3 inhib: 2; PHOSPHO1 inh: -32; CHT inh: inactive; CHT allo act: inactive; CHT activ conf: 21*; HEK293 MP dye: -40*

What do the screens show for `COc1ccc(-c2cc(C(=O)NNC(=O)c3csc(N4CCOCC4)n3)c3ccccc3n2)cc1OC`?
TMEM16A inh: inactive; ANO1 activ: inactive; HDAC3 inhib: 1; CHT inh: inactive; CHT allo act: 7.3*; CHT activ conf: 11*; HEK293 MP dye: inactive

Results for Cn1c(=NC(=O)C2=NNC(=O)CC2)sc2ccccc21 ?
TMEM16A inh: inactive; ANO1 activ: inactive; HDAC3 inhib: 6; PHOSPHO1 inh: 48; CHT inh: inactive; CHT allo act: 6.9*; CHT activ conf: 54*; HEK293 MP dye: -32*

What do the screens show for `Cc1cccc(S(=O)(=O)N2CCN(Cc3ccc4c(c3)OCO4)CC2)c1`?
TMEM16A inh: inactive; ANO1 activ: inactive; HDAC3 inhib: -5; PHOSPHO1 inh: 16; CHT inh: inactive; CHT allo act: inactive

What do the screens show for `CC(CCc1ccccc1)NC(=O)CCNS(=O)(=O)c1ccccc1C(F)(F)F` (centres undefined)?
ANO1 activ: inactive; HDAC3 inhib: -1

Results for COc1ccccc1C(=O)Nc1ccnn1C1CCN(C/C=C/c2ccc(F)cc2)CC1 ?
TMEM16A inh: inactive; ANO1 activ: inactive; HDAC3 inhib: 8; PHOSPHO1 inh: 2; CHT inh: inactive; CHT allo act: inactive; CHT activ conf: 7; HEK293 MP dye: inactive

Results for Cc1ccc(Cn2c(SCCN3CCCCC3)nc3c2c(=O)[nH]c(=O)n3C)cc1 ?
TMEM16A inh: inactive; ANO1 activ: inactive; PHOSPHO1 inh: -42; CHT inh: inactive; CHT allo act: 6.5*; CHT activ conf: 53*; HEK293 MP dye: -50*

What do the screens show for `O=C(CCc1ccccc1)NCC(c1ccco1)N1CCc2ccccc21` (centres undefined)?
TMEM16A inh: inactive; ANO1 activ: inactive; HDAC3 inhib: 3; CHT inh: inactive; CHT allo act: 7.5*; CHT activ conf: 14*; HEK293 MP dye: inactive

Results for Cc1ncc([N+](=O)[O-])n1CC(=O)Nc1ccc(Br)cc1 ?
TMEM16A inh: inactive; ANO1 activ: inactive; HDAC3 inhib: 7; PHOSPHO1 inh: 19; CHT inh: inactive; CHT allo act: inactive

Results for Cc1nc(N2CCN(C)CC2)c2sc(=S)n(C)c2n1 ?
TMEM16A inh: inactive; ANO1 activ: inactive; HDAC3 inhib: 10; PHOSPHO1 inh: -7; CHT inh: inactive; CHT allo act: inactive; CHT activ conf: 33*; HEK293 MP dye: -50*

What do the screens show for `COc1c(O)c(=O)n2c3ccccc3c3ccnc1c32`?
TMEM16A inh: inactive; ANO1 activ: inactive; HDAC3 inhib: 9; CHT inh: inactive; CHT allo act: inactive; CHT activ conf: 41*; HEK293 MP dye: inactive

Results for COc1ccc(CCNCc2ccc(OCc3ccc(Cl)nc3)c(OC)c2)cc1OC ?
TMEM16A inh: inactive; ANO1 activ: inactive; HDAC3 inhib: 4; PHOSPHO1 inh: 10; CHT inh: inactive; CHT allo act: 7.8*; CHT activ conf: 37*; HEK293 MP dye: inactive

Results for Cc1nnc(N2CCOCC2)c2nn(-c3cccc(Cl)c3)c(C)c12 ?
TMEM16A inh: inactive; ANO1 activ: inactive; HDAC3 inhib: -2; PHOSPHO1 inh: 1; CHT inh: inactive; CHT allo act: inactive

How did O=C1c2ccccc2C(=O)C1c1ccnc2ccccc12 do in these assays?
TMEM16A inh: inactive; ANO1 activ: inactive; HDAC3 inhib: -1; PHOSPHO1 inh: -1; CHT inh: inactive; CHT allo act: inactive

What do the screens show for `O=C(CSc1nnc(Cc2cccs2)n1C1CCCCC1)N1CCCc2ccccc21`?
TMEM16A inh: inactive; ANO1 activ: inactive; HDAC3 inhib: 2; PHOSPHO1 inh: -52; CHT inh: inactive; CHT allo act: 6.4*; CHT activ conf: 31*; HEK293 MP dye: inactive

Results for COc1ccc(NC(=S)Nc2ccccc2SC)c(OC)c1 ?
TMEM16A inh: inactive; ANO1 activ: inactive; HDAC3 inhib: 4; PHOSPHO1 inh: 20; CHT inh: inactive; CHT allo act: inactive

How did c1cc2c3c(cccc3c1)C(N1CCCCCC1)=N2 do in these assays?
TMEM16A inh: inactive; ANO1 activ: inactive; HDAC3 inhib: 8; PHOSPHO1 inh: 33; CHT inh: inactive; CHT allo act: inactive; CHT activ conf: 50*; HEK293 MP dye: -57*

What do the screens show for `Cc1ccc(-c2c3c(=O)n(C)c(=O)n(C)c3cn2CCCN2CCOCC2)cc1`?
TMEM16A inh: inactive; ANO1 activ: inactive; HDAC3 inhib: -11; PHOSPHO1 inh: 2; CHT inh: inactive; CHT allo act: 8.1*; CHT activ conf: 70*; HEK293 MP dye: -68*

How did CC1(C)CC(=O)C2=C(C1)OC(N)=C(C#N)C21CCN(C(=O)OCc2ccccc2)CC1 do in these assays?
TMEM16A inh: inactive; ANO1 activ: inactive; HDAC3 inhib: 7; PHOSPHO1 inh: -4; CHT inh: inactive; CHT allo act: inactive

What do the screens show for `Cn1nc(C(=O)OCC(=O)N2CCc3ccccc32)c2ccccc2c1=O`?
TMEM16A inh: inactive; ANO1 activ: inactive; HDAC3 inhib: -2; PHOSPHO1 inh: -37; CHT inh: inactive; CHT allo act: inactive

How did COC(=O)c1ccc2c(c1)NC(=O)C(N1CCOCC1)S2 (centres undefined) do in these assays?
TMEM16A inh: inactive; ANO1 activ: inactive; HDAC3 inhib: 8; PHOSPHO1 inh: -4; CHT inh: inactive; CHT allo act: inactive

Results for COCC1CCN(Cc2cn[nH]c2-c2ccc(OC)cc2F)C1 (centres undefined) ?
TMEM16A inh: inactive; ANO1 activ: inactive; HDAC3 inhib: -5; PHOSPHO1 inh: 6; CHT inh: inactive; CHT allo act: inactive; CHT activ conf: 21*; HEK293 MP dye: inactive

How did Cc1cc(NC(=O)C2CC2)ncc1NC(=O)C12CC3CC(CC(C3)C1)C2 do in these assays?
TMEM16A inh: inactive; ANO1 activ: inactive; HDAC3 inhib: -5; PHOSPHO1 inh: -4; CHT inh: inactive; CHT allo act: inactive

Screening data: PubChem BioAssay, several laboratories
